Shown are actives, neighbours in structure and some others; about 2.7% of the full set was active somewhere.
HIV Env fusion: inhibitors of HIV-1 Env-driven cell-cell fusion, primary screen, HeLa-JRFL effector, CEM21 target cells, luciferase | inhibition, % at 12.3 µM | 360,000 tested, 1.1% active | AID 651610, 2012;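 active = mean replicate inhibition score of at least 50 and every replicate individually at or above 50; inconclusive = only one of the two criteria met; inactive = mean below 50 and not all replicates reaching 50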
CFTR F508del cor: F508del CFTR correction, initial screen, CFBE line, single point; activity (quench increase), % at 7.58 µM; 350,000 tested, 0.36% active; CFBE cells, YFP halide quenching; stimulated with forskolin plus potentiator P3; % fluorescence drop versus neutral controls;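 active = mean added fluorescence quench of at least 8% versus neutral control, with both replicates also reaching 8%; inconclusive = only one of the mean or replicate conditions met; inactive = mean below 8% and not both replicates reaching 8%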;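 also: cells transiently co-express mutant CFTR-F508del with the halide-sensitive YFP; corrector assay measuring rescue of mutant channel to the surface after 24 h compound exposure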
PAX8 inh HTS: inhibitors of PAX8-driven TPO luciferase reporter, primary screen, RMG-I cells, single concentration | SteadyGlo, 24 h | inhibition, % at 12.6 µM | 360,000 tested, 1.2% active | AID 652154, 2013;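 active = mean replicate inhibition at least 60% with every replicate also reaching 60%; inconclusive = only one of the two criteria is met; inactive = mean below 60% and not all replicates reaching 60%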;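 also: luciferase light reporting Pax8 driven TPO promoter activity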
GSIS activator: GLuc luminescence reporter in INS-1E cells, primary screen for activators of glucose-dependent secretion of insulin. INS-1E GLuc reporter insulin secretion, 2-3 h. activation, % at 16.6 µM. 370,000 tested, 0.61% active. AID 743287, 2014;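 active = lowest replicate activation of at least 40%, so every replicate reaches that level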
EWS-Fli block: EWS/Fli-driven NR0B1 reporter inhibitors, primary screen, A673 cells, NR0B1 luciferase, luminescence, MLPCN library; viability-normalised; inhibition, % at 12.6 µM; 350,000 tested, 0.67% active; AID 651661, 2012;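 active = mean inhibition of at least 50% after viability correction, with every replicate also passing that limit; inconclusive = mean reaches 50% but only one of two replicates passes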;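 also: firefly luciferase signal divided by Alamar Blue viability fluorescence both relative to DMSO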
PGC1a acetyl inh: inhibitors of PGC1a acetylation signal, primary screen, cell-based, U2OS, AlphaScreen, inhibitor mode. AlphaScreen anti-acetyl-lysine; with virally co-expressed GCN5 acetyltransferase. inhibition, % at 15.6 µM. 350,000 tested, 0.17% active. AID 651687, 2012;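 active = every replicate shows inhibition of at least 40%; inconclusive = mean inhibition at least 40% but some replicate below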
Numbers stand for hits; i = inactive; ? = inconclusive; nt = not tested or not shown; [ ] = dose if it differs, or a comment.

SMILES	HIV Env fusion	CFTR F508del cor	PAX8 inh HTS	GSIS activator	EWS-Fli block	PGC1a acetyl inh
Oc1[nH]c2ccccc2c1N=NC(=S)N1CCOCC1	nt	nt	nt	nt	nt	i
C[C@H](CO)N1C[C@H](C)[C@@H](CN(C)Cc2ccccc2)Oc2ccc(NC(=O)Nc3cccc4ccccc34)cc2CC1=O	i	i	i	i	56.2	nt
O=C(Cn1c(C(F)(F)F)nc2ccccc21)c1ccc(Cl)cc1	64.4	nt	nt	nt	nt	i
CC(=O)N1CCN(c2ccc(NC(=O)COc3ccc(Cl)cc3Cl)cc2)CC1	53	nt	i	nt	nt	i
Cc1cccc(C(=O)Nc2ccc(C(=O)/C=C/c3cccnc3)cc2)c1	i	nt	i	i	nt	54
COc1ccc(NC(=O)C2CCCN(CCCc3ccccc3)C2)cc1OCC(C)C (stereo unspecified)	i	i	i	i	61	i
COc1ccccc1-c1nnc(NC(=O)CCS(=O)(=O)c2ccccc2)o1	nt	i	i	i	i	nt
COCCN(C(=O)COC(=O)Cc1cccc(OC)c1)c1c(N)n(CC(C)C)c(=O)[nH]c1=O	i	i	nt	52.7	i	i
Clc1ccc(OCCN2CCN(c3ncnc4sccc34)CC2)cc1	98.8	nt	nt	nt	nt	i
COc1ccc(CCN2C(=O)c3ccccc3C2c2nnnn2-c2c(C)cccc2C)cc1OC (stereo unspecified)	i	i	i	i	i	nt
C[C@@H]1CN([C@@H](C)CO)S(=O)(=O)c2ccc(C#CCC3CCCC3)cc2O[C@H]1CN(C)Cc1cccc(C(=O)O)c1	i	i	i	nt	i	i
C[C@@H]1CN([C@H](C)CO)C(=O)c2cc(NS(=O)(=O)c3ccc(Cl)cc3)ccc2O[C@@H](C)CCCCO[C@@H]1CN(C)Cc1ccc(C(F)(F)F)cc1	?	i	i	i	i	i
CCOc1ccc(Nc2nc(N)c3ccccc3n2)cc1	i	i	i	i	69	nt
CN(C)C(=O)C[C@@H]1C[C@H]2c3cc(NS(=O)(=O)c4ccc(F)cc4)ccc3O[C@H]2[C@H](CO)O1	90[16.7 µM]	i	i	i	i	i
Cc1onc(-c2ccccc2Cl)c1C(=O)N1CCN(c2cccc(Cl)c2)CC1	i	8.1	i	nt	54.5	i
CCNC(=O)C[C@@H]1C=C[C@@H](NC(=O)NC2CCCCC2)[C@H](CO)O1	i	8.8	i	i	i	i
COc1cccc(S(=O)(=O)Nc2ccc3c(c2)C(=O)N(C)[C@H]2CC[C@H](CC(=O)Nc4cc(F)ccc4F)O[C@@H]2CO3)c1	nt	nt	nt	i	nt	nt
COc1ccc(-c2ccc(SC)nn2)cc1	i	i	i	i	58	nt
Cc1nnc(SCc2cc(=O)[nH]c(/N=C(\N)Nc3ccccc3)n2)s1	i	i	i	i	i	i
C[C@@H]1CCCCO[C@@H](CN(C)C(=O)c2ccccc2)[C@H](C)CN([C@H](C)CO)C(=O)c2cc(NC(=O)Nc3cccc4ccccc34)ccc2O1	i	i	nt	i	i	i
COc1ccc(/C=N/NS(=O)(=O)c2ccccc2)cc1OC(=O)c1ccc(C)cc1	nt	nt	nt	nt	nt	i
COc1ccc(C(=O)/C=C2/C(=O)Nc3ccccc32)cc1	i	i	i	i	i	i
CC1=CC(C)(C)N2C(=O)C3(SCC(=O)N3c3ccc(F)cc3)c3cc(C)cc1c32 (stereo unspecified)	72	nt	nt	i	nt	i
CN(Cc1c(C(=O)N/N=C/c2ccccc2O)nnn1-c1nonc1N)C1CCCCC1	i	i	70	518	i	i
C[C@@H]1CN([C@@H](C)CO)C(=O)c2cc(NC(=O)CCC(F)(F)F)ccc2O[C@@H]1CN(C)Cc1ccc(Oc2ccccc2)cc1	i	i	nt	i	i	i
SMILES	HIV Env fusion	CFTR F508del cor	PAX8 inh HTS	GSIS activator	EWS-Fli block	PGC1a acetyl inh
COc1ccc2c(c1)CCc1c(C(=O)NCc3ccc(Cl)cc3)noc1-2	i	nt	i	i	nt	i
COc1ccc(S(=O)(=O)Nc2cccc3c2O[C@H](CN(C)C(=O)NC2CCCCC2)[C@H](C)CN([C@H](C)CO)C3=O)cc1	nt	i	nt	i	i	i
Cc1cccc(C)c1-c1ccc(CN2C(CC(C)C)C(=O)N(Cc3cn(CC4CCCCC4)nn3)CCS2(=O)=O)cc1 (stereo unspecified)	i	i	70	i	i	i
Cc1ccc(O)c(/C=N/NC(=O)CN2CCCC2)c1	i	i	i	nt	i	83.6
CC(C)NC(=O)N1C[C@@H]2C(c3ccccc3)[C@H](C1)N2Cc1ccc(F)cc1 (stereo partly specified)	nt	nt	nt	i	nt	nt
CC(=O)C1CCC2C3CC=C4CC(SC(=N)N)CCC4(C)C3CCC12C (stereo unspecified)	i	i	nt	283.8	i	nt
COc1ccc([Si](C)(C)[C@@H]2[C@@H](CCO)O[C@]3(C(=O)N(Cc4ccccc4)c4ccc(N5CCOC5=O)cc43)[C@H]2C)cc1	i	i	i	nt	i	i
CCNC(=O)C[C@@H]1CC[C@H]2[C@@H](COc3ccc(NC(=O)c4cscn4)cc3C(=O)N2C)O1	i	i	i	i	i	i
Cc1ccc(S(=O)(=O)N(C)C[C@H]2OCCCC[C@H](C)Oc3ccc(NS(=O)(=O)c4ccccc4)cc3C(=O)N([C@H](C)CO)C[C@@H]2C)cc1	i	i	62	i	i	i
C[C@H]1CN([C@@H](C)CO)C(=O)c2c(c3ccccc3n2C)-c2ccccc2CO[C@H]1CN(C)S(=O)(=O)c1ccc(C(F)(F)F)cc1	nt	i	84.7	i	i	i
COc1cccc(-c2nnc3sc(C4CCCCC4)nn23)c1	122.8	nt	nt	nt	nt	nt
C[C@H](CO)N1C[C@H](C)[C@@H](CN(C)C(=O)CN(C)C)Oc2cc(C#CCC3CCCC3)ccc2S1(=O)=O	i	i	i	i	i	i
CC1Cc2[nH]c(=S)[nH]c(=O)c2C(C(C)C)O1 (stereo unspecified)	i	i	i	i	i	nt
OC[C@@H]1[C@@H](c2ccc(C#CC3CCCC3)cc2)[C@@H]2CN(CCC(F)(F)F)CCCCN12	nt	i	i	46	i	i
